Rows were chosen to be rich in hits. Some 8.1% of all compounds tested hit in one or more screens of this group.
ELG1 DNA repair: ELG1-dependent DNA repair inhibition; HEK293T ELG1-luciferase reporter, luminescence, 16 h; DNA damage induced by 5-fluorouridine; AID 504467; Potency, µM (top dose mostly 46.1 µM), inactives show at the top dose activity change, negative = inhibition, usual class: inhibitors; actives 2.3% (n = 330,000); further: on the % scale 0 is the no-effect control and ±100 the full control effect; nearly all actives have a fitted effect of over 55% in size
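Luminescence from the luciferase reporter, measured 30 min after ONE-Glo reagent at room temperature, was the read-out. Beforehand, 2,000 cells per well were exposed for 16 hr at 37 °C to 5-fluorouridine together with compound or vehicle.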
KB-3-1 cytotox: kills parental KB-3-1 adenocarcinoma cells; KB-3-1 viability, CellTiter-Glo ATP luminescence, 72 h; Potency, µM (highest dose often 46.1 µM), usual class: cytotoxic; actives 1.4% (n = 400,000); AID 1347075; further: on the % scale 0 is the no-effect control and ±100 the full control effect; nearly all actives have a fitted effect of over 60% in size
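Luminescent ATP read-out (CellTiter-Glo) measures survival of drug-naive KB-3-1 cells after 72 h compound exposure at 37 °C. Titration series was screened from lowest to highest concentration, with DMSO vehicle plates as background controls.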
SW480 rereplic: DNA re-replication induction in SW480 cells; SW480 DNA re-replication, Hoechst DNA content imaging, 48 h; Potency, µM (series often up to 46.1 µM), without a hit: top-dose re-replication activation, actives largely listed as activators; actives 1.8% (n = 340,000); further: % of control where 0% means no effect; nearly all actives have a fitted effect of over 55% in size
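Compounds, transferred as 23 nL by pin tool, were incubated with cells for 48 hr; DNA content per nucleus was then quantified by Hoechst staining and fluorescence plate imaging.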
MCF10A rerep: induces DNA re-replication in MCF 10a normal breast cells; MCF 10A DNA re-replication, Hoechst nuclear intensity, 48 h; Potency, µM (series often up to 46.1 µM), for inactives: at the highest dose activity, positive = re-replication, most hits filed as activators; actives 2.9% (n = 350,000); AID 624296; further: % of control where 0% means no effect; nearly all actives have a fitted effect of over 50% in size
KB-V1 cytotox: KB-V1 MDR subline cytotoxicity | KB-V1 MDR cells viability, CellTiter-Glo, 72 h | actives 3.4% (n = 400,000) | Potency, µM (titrated, usually from 46.1 µM), most hits filed as cytotoxic; further: on the % scale 0 is the no-effect control and ±100 the full control effect; nearly all actives have a fitted effect of over 60% in size
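Drug-selected KB-V1 cells, grown in DMEM lacking phenol red with 10% FBS, receive compound titrations; after three days at 37 degrees C, surviving cell ATP is quantified by CellTiter-Glo luminescence and responses normalized and curve-fitted.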
* = called active by the depositor; i = inactive; ? = inconclusive; . = not tested or not shown. The call rests on the fitted dose curve; in most records, active means well fitted curve in the direction sought with a large enough effect; inconclusive means small, poorly fitted or top-dose-only effect, or another doubt; inactive means no such curve, though single readings can be large; an effect the other way counts as inactive or inconclusive. Potency means the concentration at half of the fitted maximal effect.

SMILES	ELG1 DNA repair	KB-3-1 cytotox	SW480 rereplic	MCF10A rerep	KB-V1 cytotox
COc1ccc(-c2cc3nc(C)c(CCC(=O)N4CCN(c5ccccc5F)CC4)c(C)n3n2)c(OC)c1	.	i	.	.	i
C=CCNC(=S)NNC(=O)c1cccn(Cc2ccc(Cl)c(Cl)c2)c1=O	-26.6%	?	24.2%	1.2%	16.4µM*
CN(CC(=O)Nc1cccc(S(=O)(=O)N(C)c2ccccc2)c1)Cc1cccs1	.	i	.	.	i
COc1ccc(-c2nc(CSCC(=O)N3CCN(c4cccc(C)c4C)CC3)c(C)o2)cc1OC	.	?	.	.	i
Cn1c(SCC(=O)N2CCc3ccccc3C2)nnc1-c1ccncc1	2.7%	i	-0.3%	12.2%	i
COc1ccc(-c2ccc3ncnc(NCc4ccc(C)o4)c3c2)cc1OC	.	i	.	.	?
CCC(C(=O)NCCCN(CC)Cc1ccccc1)n1nc(C)c2sc3ccccc3c2c1=O (stereo not given)	-4.4%	i	-6.6%	2.4%	i
Cc1c(O)ccc2cc(S(=O)(=O)c3ccccc3)c(=O)oc12	?	i	1.84µM*	4.11µM*	i
COc1ccc(/C=N\NS(=O)(=O)c2ccc(C)cc2)cc1COc1ccccc1[N+](=O)[O-]	16.4µM*	i	-1.1%	1.2%	i
Cc1cc(C(=O)N/N=C/c2cc(Br)cc(Br)c2OC(=O)c2cccc(F)c2)n[nH]1	?	?	0.92µM*	14.6µM*	?
O=C(NC1CCCCC1)C(c1cccs1)N(C(=O)C(F)(F)F)c1ccccc1 (stereo not given)	0.5%	i	?	14.6µM*	i
COc1ccc(C(=O)C(CN2CCOCC2)c2ccccc2)cc1 (stereo not given)	?	?	-1.8%	?	?
O=C(Nc1c(C(=O)N2CCN(c3ccccn3)CC2)oc2ccccc12)c1cccc([N+](=O)[O-])c1	?	i	-12.5%	2.0%	i
CC(C)CC(=O)NC(Nc1ccc([N+](=O)[O-])cc1)C(Cl)(Cl)Cl (stereo not given)	?	?	2.2%	5.2%	18.4µM*
CCOC(=O)c1cnc(SC)nc1Nc1cccc(F)c1	-14.9%	i	1.2%	-3.0%	14.6µM*
COc1ccc(C(=O)C[C@@H]2OC[C@H](Cc3ccccc3)N2S(=O)(=O)c2ccc(C)cc2)cc1OC	.	i	.	.	?
O=[N+]([O-])c1ccc(-c2ccc(/C=N/Nc3nc(NCc4ccccc4)nc(N4CCOCC4)n3)o2)cc1	?	i	9.2µM*	7.31µM*	i
COc1ccc(-c2cnc(N3CCC(C(N)=O)CC3)s2)cc1OC	.	i	.	.	i
C/C(N)=C(/C#N)C(=O)CSc1nc(-c2ccccc2)c(-c2ccccc2)o1	2.1%	i	?	?	?
CCOC(=O)c1ccccc1OCc1cc(C2Nc3ccccc3C(=O)N2c2cccc3ccccc23)ccc1OC (stereo not given)	.	?	.	.	i
O=[N+]([O-])c1ccc2c(c1)/C(=C/c1ccc(C=S)cc1)C=C2	.	i	.	.	i
CNc1ccccc1C(C)(C)c1cc(-c2cccc(Br)c2)no1	9.2µM*	23.1µM*	26.0%	14.6µM*	i
CCc1ccc(OCC(O)CN2CCC(CN3C(=O)c4cccc5cccc(c45)C3=O)CC2)cc1 (stereo not given)	?	23.1µM*	-0.8%	-10.6%	?
Nc1cc(N2CCOCC2)c(Cl)cc1[N+](=O)[O-]	-9.0%	i	1.8%	1.2%	6.51µM*
COc1cccc(-c2nc(CS(=O)(=O)CC(=O)NCc3ccc(C)cc3)c(C)o2)c1	.	i	.	.	i
SMILES	ELG1 DNA repair	KB-3-1 cytotox	SW480 rereplic	MCF10A rerep	KB-V1 cytotox
CN(Cc1ccccc1)S(=O)(=O)c1ccc(NC(=S)NC(=O)C2CCCC2)cc1	16.4µM*	6.51µM*	3.26µM*	14.6µM*	4.11µM*
COc1ccc(-n2c(SCC(=O)NC3CCCCC3)nc3ccsc3c2=O)cc1	2.3%	i	-7.7%	0.1%	2.06µM*
Cc1cc(NC(=O)COC(=O)c2ccc(S(=O)(=O)N3CCCC3)cc2)no1	7.5%	i	-25.9%	15.6%	i
Cc1cc2oc(=O)c(CC(=O)NCCCN(C)C)c(C)c2c2occ(C(C)(C)C)c12	?	?	9.2µM*	?	?
CCCN1C(=O)CC(c2ccc(OC)c(OC)c2)C1=O (stereo not given)	.	i	.	.	i
COCc1cc(C)nc2c1C(=O)NC(c1ccc(F)cc1)N2Cc1ccccc1 (stereo not given)	.	i	.	.	i
Cc1ccc(C(=O)Nc2ccccc2[N+](=O)[O-])cc1S(=O)(=O)N1CCOCC1	-2.4%	?	?	?	?
O=C(NCCOc1ccccc1)c1cc(C(=O)NCCOc2ccccc2)cc([N+](=O)[O-])c1	?	?	?	13.3%	3.66µM*
O=C(Nc1ccccc1)Nc1nnc(CSCc2ccccc2Cl)s1	?	i	.	14.6µM*	?
CCOc1ccc(-c2c(C(=O)N/N=C/c3ccsc3)nnn2-c2nonc2N)cc1	-0.5%	i	?	-0.1%	?
CC(C)OC(=O)c1cccc(NC(=O)Cn2nnc3sc4c(c3c2=O)CCCC4)c1	.	i	.	.	i
O=C1CC(c2ccccc2F)c2cc3c(cc2N1)CCC3 (stereo not given)	-12.5%	8.2µM*	-5.6%	-1.5%	13µM*
CC(C)CCNC(=O)Nc1ccc2c(c1)N(C)C(=O)CS2	.	i	0.6%	0.6%	20.6µM*
Cc1c(NC(=O)C(F)(F)F)ccc2nc3c(=O)n(C)c(=O)n(C)c3nc12	.	i	.	.	13µM*
CCc1ccc(/C=C2/Sc3ccccc3N(CC(=O)NCCCN3CCOCC3)C2=O)cc1	24.2%	i	?	?	i

Compound activity: PubChem, National Center for Advancing Translational Sciences (NCATS)
